# Laboratory results as given in PubChem BioAssay AID1159580 (chemical genetic matrix, 2015).
# About 2,000 (36%) of roughly 5,500 compounds were called active. Roughly 18% stayed inconclusive and do not appear here. This is one part of the list. Values without a mark were called inactive. No stated cut-off is given here; in the data, active means normalized growth mostly below about 0.91 (no sharp cut-off); inconclusive means no clear call, values can overlap the other calls; inactive means mostly above about 0.92.
# Experiment: chemical genetic growth profiling, strain panel (AID 1159580);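 further: tested at 20 µM; growth read once vehicle control cultures reached saturation at 30 °C; 1 = growth at the plate median or of vehicle wells; lower values mean less growth of the strain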
# Conditions: growth OD
smiles,measurement,setting,value
C=C1C(=O)O[C@@H]2C3O[C@]3(C)CC/C=C(\C)CC[C@@H]12 (some centres not stated),normalized growth,"S. cerevisiae deletion strains, locus YJR075W, strain HOC1, active compounds read low",0.828 (active)
same,normalized growth,"S. cerevisiae deletion strains, locus YKL009W, strain mrt4, active compounds read low",0.913
same,normalized growth,"S. cerevisiae deletion strains, locus YKL068W, active compounds read low",0.936 (active)
same,normalized growth,"S. cerevisiae deletion strains, locus YKL085W, strain MDH1 (second series), active compounds read low",0.932
same,normalized growth,"S. cerevisiae deletion strains, locus YKL085W, strain MDH1, active compounds read low",0.932
same,normalized growth,"S. cerevisiae deletion strains, locus YKL160W, strain elf1, active compounds read low",0.946
same,normalized growth,"S. cerevisiae deletion strains, locus YKL190W, strain CNB1, active compounds read low",0.796 (active)
same,normalized growth,"S. cerevisiae deletion strains, locus YKR001C, strain vps1, active compounds read low",0.544 (active)
same,normalized growth,"S. cerevisiae deletion strains, locus YKR026C, strain gcn3, active compounds read low",0.991
same,normalized growth,"S. cerevisiae deletion strains, locus YKR091W, strain srl3, active compounds read low",0.99
same,normalized growth,"S. cerevisiae deletion strains, locus YLL001W, strain dnm1, active compounds read low",0.968
same,normalized growth,"S. cerevisiae deletion strains, locus YLL026W, active compounds read low",0.987
same,normalized growth,"S. cerevisiae deletion strains, locus YLL041C, strain sdh2, active compounds read low",0.987
same,normalized growth,"S. cerevisiae deletion strains, locus YLR027C, strain aat2, active compounds read low",0.969
same,normalized growth,"S. cerevisiae deletion strains, locus YLR039C, strain RIC1, active compounds read low",0.245 (active)
same,normalized growth,"S. cerevisiae deletion strains, locus YLR058C, strain SHM2, active compounds read low",0.934
same,normalized growth,"S. cerevisiae deletion strains, locus YLR102C, strain apc9, active compounds read low",0.944
same,normalized growth,"S. cerevisiae deletion strains, locus YLR113W, strain HOG1, active compounds read low",0.932
same,normalized growth,"S. cerevisiae deletion strains, locus YLR221C, strain rsa3, active compounds read low",0.993
same,normalized growth,"S. cerevisiae deletion strains, locus YLR258W, strain gsy2, active compounds read low",0.999
same,normalized growth,"S. cerevisiae deletion strains, locus YLR262C, strain YPT6 (second series), active compounds read low",0.566 (active)
same,normalized growth,"S. cerevisiae deletion strains, locus YLR262C, strain YPT6, active compounds read low",0.193 (active)
same,normalized growth,"S. cerevisiae deletion strains, locus YLR268W, strain sec22, active compounds read low",0.68 (active)
same,normalized growth,"S. cerevisiae deletion strains, locus YLR320W, strain mms22, active compounds read low",0.893
same,normalized growth,"S. cerevisiae deletion strains, locus YLR330W, strain CHS5, active compounds read low",0.849 (active)
same,normalized growth,"S. cerevisiae deletion strains, locus YLR342W, strain FKS1 (second series), active compounds read low",0.536 (active)
same,normalized growth,"S. cerevisiae deletion strains, locus YLR342W, strain FKS1, active compounds read low",0.94
same,normalized growth,"S. cerevisiae deletion strains, locus YLR357W, strain rsc2, active compounds read low",1.08
same,normalized growth,"S. cerevisiae deletion strains, locus YLR370C, strain arc18, active compounds read low",0.964
same,normalized growth,"S. cerevisiae deletion strains, locus YLR371W, strain rom2, active compounds read low",0.791 (active)
same,normalized growth,"S. cerevisiae deletion strains, locus YLR384C, strain iki3, active compounds read low",0.975
same,normalized growth,"S. cerevisiae deletion strains, locus YLR418C, strain cdc73, active compounds read low",0.42 (active)
same,normalized growth,"S. cerevisiae deletion strains, locus YML016C, strain PPZ1, active compounds read low",0.911 (active)
same,normalized growth,"S. cerevisiae deletion strains, locus YML032C, strain rad52, active compounds read low",0.87 (active)
same,normalized growth,"S. cerevisiae deletion strains, locus YML120C, strain ndi1, active compounds read low",0.96
same,normalized growth,"S. cerevisiae deletion strains, locus YML124C, strain tub3, active compounds read low",0.929 (active)
same,normalized growth,"S. cerevisiae deletion strains, locus YMR058W, strain fet3, active compounds read low",0.992
same,normalized growth,"S. cerevisiae deletion strains, locus YMR078C, strain ctf18, active compounds read low",0.741 (active)
same,normalized growth,"S. cerevisiae deletion strains, locus YMR125W, strain sto1, active compounds read low",0.792 (active)
same,normalized growth,"S. cerevisiae deletion strains, locus YMR129W, active compounds read low",0.993
same,normalized growth,"S. cerevisiae deletion strains, locus YMR205C, strain PFK2, active compounds read low",0.938
same,normalized growth,"S. cerevisiae deletion strains, locus YMR223W, strain ubp8, active compounds read low",0.801 (active)
same,normalized growth,"S. cerevisiae deletion strains, locus YMR231W, strain pep5, active compounds read low",0.982
same,normalized growth,"S. cerevisiae deletion strains, locus YMR263W, strain SAP30, active compounds read low",0.9
same,normalized growth,"S. cerevisiae deletion strains, locus YMR307W, strain GAS1, active compounds read low",0.26 (active)
same,normalized growth,"S. cerevisiae deletion strains, locus YNL067W, strain RPL9B, active compounds read low",0.808 (active)
same,normalized growth,"S. cerevisiae deletion strains, locus YNL071W, strain lat1, active compounds read low",0.804 (active)
same,normalized growth,"S. cerevisiae deletion strains, locus YNL128W, strain TEP1, active compounds read low",0.925
same,normalized growth,"S. cerevisiae deletion strains, locus YNL153C, strain GIM3, active compounds read low",0.822 (active)
same,normalized growth,"S. cerevisiae deletion strains, locus YNL183C, strain NPR1, active compounds read low",0.952
same,normalized growth,"S. cerevisiae deletion strains, locus YNL209W, strain ssb2, active compounds read low",0.979
same,normalized growth,"S. cerevisiae deletion strains, locus YNL233W, strain BNI4, active compounds read low",0.763 (active)
same,normalized growth,"S. cerevisiae deletion strains, locus YNL248C, strain rpa49, active compounds read low",0.897
same,normalized growth,"S. cerevisiae deletion strains, locus YNL250W, strain rad50, active compounds read low",0.933
same,normalized growth,"S. cerevisiae deletion strains, locus YNL271C, strain bni1, active compounds read low",0.905 (active)
same,normalized growth,"S. cerevisiae deletion strains, locus YNL298W, strain CLA4, active compounds read low",0.878 (active)
same,normalized growth,"S. cerevisiae deletion strains, locus YNL307C, strain MCK1, active compounds read low",0.165 (active)
same,normalized growth,"S. cerevisiae deletion strains, locus YNL322C, strain KRE1 (second series), active compounds read low",0.981
same,normalized growth,"S. cerevisiae deletion strains, locus YNL322C, strain KRE1, active compounds read low",0.861 (active)
same,normalized growth,"S. cerevisiae deletion strains, locus YNR049C, strain mso1, active compounds read low",0.997
same,normalized growth,"S. cerevisiae deletion strains, locus YNR052C, strain pop2, active compounds read low",0.818 (active)
same,normalized growth,"S. cerevisiae deletion strains, locus YOL006C, strain TOP1, active compounds read low",0.547
same,normalized growth,"S. cerevisiae deletion strains, locus YOL012C, strain htz1",0.318
same,normalized growth,"S. cerevisiae deletion strains, locus YOL147C, strain pex11, active compounds read low",0.883 (active)
same,normalized growth,"S. cerevisiae deletion strains, locus YOR001W, strain rrp6, active compounds read low",1.01
same,normalized growth,"S. cerevisiae deletion strains, locus YOR061W, strain CKA2, active compounds read low",0.918
same,normalized growth,"S. cerevisiae deletion strains, locus YOR069W, strain VPS5, active compounds read low",0.935
same,normalized growth,"S. cerevisiae deletion strains, locus YOR070C, strain gyp1, active compounds read low",0.977
same,normalized growth,"S. cerevisiae deletion strains, locus YOR080W, strain dia2, active compounds read low",0.998
same,normalized growth,"S. cerevisiae deletion strains, locus YOR083W, strain WHI5, active compounds read low",0.965
same,normalized growth,"S. cerevisiae deletion strains, locus YOR106W, strain vam3, active compounds read low",0.955
same,normalized growth,"S. cerevisiae deletion strains, locus YOR136W, strain idh2, active compounds read low",0.905 (active)
same,normalized growth,"S. cerevisiae deletion strains, locus YOR144C, strain elg1, active compounds read low",0.901 (active)
same,normalized growth,"S. cerevisiae deletion strains, locus YOR184W, strain ser1, active compounds read low",0.628 (active)
same,normalized growth,"S. cerevisiae deletion strains, locus YOR231W, strain MKK1, active compounds read low",0.977
same,normalized growth,"S. cerevisiae deletion strains, locus YOR265W, strain rbl2, active compounds read low",0.978
same,normalized growth,"S. cerevisiae deletion strains, locus YOR270C, strain vph1, active compounds read low",0.92
same,normalized growth,"S. cerevisiae deletion strains, locus YOR290C, strain snf2, active compounds read low",0.971
same,normalized growth,"S. cerevisiae deletion strains, locus YOR316C, strain cot1, active compounds read low",0.93
same,normalized growth,"S. cerevisiae deletion strains, locus YPL051W, strain arl3, active compounds read low",0.921
same,normalized growth,"S. cerevisiae deletion strains, locus YPL055C, strain LGE1, active compounds read low",0.743 (active)
same,normalized growth,"S. cerevisiae deletion strains, locus YPL078C, strain atp4, active compounds read low",0.94
same,normalized growth,"S. cerevisiae deletion strains, locus YPL106C, strain sse1, active compounds read low",0.869
same,normalized growth,"S. cerevisiae deletion strains, locus YPL240C, strain hsp82, active compounds read low",0.991
same,normalized growth,"S. cerevisiae deletion strains, locus YPL241C, strain CIN2, active compounds read low",0.922 (active)
same,normalized growth,"S. cerevisiae deletion strains, locus YPL256C, strain CLN2, active compounds read low",0.93
same,normalized growth,"S. cerevisiae deletion strains, locus YPR119W, strain clb2, active compounds read low",0.908 (active)
same,normalized growth,"S. cerevisiae deletion strains, locus YPR141C, strain kar3, active compounds read low",0.902 (active)
same,normalized growth,"S. cerevisiae deletion strains, locus YPR163C, strain tif3, active compounds read low",0.355 (active)
same,normalized growth,"S. cerevisiae deletion strains, locus YPR167C, strain met16, active compounds read low",0.932
same,normalized growth,"S. cerevisiae deletion strains, strain wtn01, active compounds read low",0.786 (active)
same,normalized growth,"S. cerevisiae strains, strain wild type, active compounds read low",0.806 (active)
